Structures are written as SMILES. This is part of a sample that, as a whole, favours compounds with a hit. Of some 83,000 tested, about 20% had one in any assay.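 Interpretation: 100, growth as untreated; towards 0, rising growth inhibition; 0, no net growth; 0 to -100, cell death. Compounds scoring below 10 were considered active.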 Values without a mark were called inactive. Active and inactive are the calls of the source.

Data on 16 compounds can be found in PubChem BioAssay (NCI).

Common to all, as to test: NCI-60 one-dose screen, 48 h (100 = growth as untreated, 0 = no growth, -100 = all killed)
Details in all cases: 10 µM unless noted

Experiment [1] concerns T-47D breast.
The subject of experiment [2] is BT-549 breast.
For experiment [3], the system named is MDA-MB-435 melanoma.
Experiment [4] deals with SW-620 colon.
Experiment [5] deals with MCF7 breast.
Experiment [6] deals with HCT-116 colon.
In experiment [7] the test system is HCC-2998 colon.
The test system of experiment [8] is KM12 colon.

With `Cn1cc(-c2csc(-c3cn(C(=O)OC(C)(C)C)c4ccccc34)n2)c2ccnc(Cl)c21`, the growth in experiment [1] was 29.1%; in experiment [2], 84.2%; in experiment [3], 78.8%; in experiment [4] it was 56.2%; in experiment [5], 33.3%; in experiment [6] it was 30%. In experiment [7], the growth is 83.5%.
For `Cn1c(=O)c2c(c3ccccc31)OC(N)=C(C#N)C21C(=O)c2ccccc2C1=O`, the growth was 96.3% in experiment [1]; 87.2% in experiment [2]; 98.4% in experiment [3]; 82.3% in experiment [4]; 90% in experiment [5]; 92.2% in experiment [6]. In addition, the growth in experiment [7] was 101%.
As for `O=C1/C(=C/c2cccc([N+](=O)[O-])c2)COc2ccc(O)cc21`, the growth was 46.2% in experiment [1]; 63.3% in experiment [2]; 12.4% in experiment [3]; -47.3% (active) in experiment [4]; -26.2% (active) in experiment [5]; -44.6% (active) in experiment [6]. Besides, the growth in experiment [7] is 58.7%.
`COc1cc(OC)cc(C2C(C#N)=C(N)Oc3c2ccc2ccc(O)cc32)c1` (centres undefined): the growth in experiment [1] was 58.4%; in experiment [2] it was 26.2%; in experiment [3] it was 4.98% (active); in experiment [4], 26.1%; in experiment [5] it was 7.95% (active); in experiment [6], 4.25% (active). Moreover, in experiment [7], the growth was 7.75% (active).
Regarding `CCN=C1C=CC(=C(c2ccc(N(C)C)cc2)c2ccc(N(C)C)cc2)c2ccccc21`, the growth in experiment [1] was -22.8% (active); in experiment [2], -35.2% (active); in experiment [3], -35.2% (active); in experiment [4], -9.44% (active); in experiment [5], -9.8% (active); in experiment [6] it was -51.6% (active). Besides, the growth in experiment [7] is -40.8% (active).
Take `Cn1cc(/C=C2/C(=O)Nc3ccccc32)c2ccccc21`: the growth in experiment [1] is 64.7%; in experiment [2], 88.4%; in experiment [3] it was 106%; in experiment [4] it was 102%; in experiment [5], 69.2%; in experiment [6], 90.4%. Moreover, the growth in experiment [7] is 98.2%; in experiment [8] it was 14.8%.
Consider `Nc1c(C(=O)O)cc(Cl)cc1[N+](=O)[O-]`, for which the growth in experiment [1] is 95.6%; in experiment [2], 109%; in experiment [3], 105%; in experiment [4], 99.5%; in experiment [5] it was 95.2%; in experiment [6] it was 94.6%. In addition, in experiment [7], the growth was 95.1%.
For the compound `O=C(/C=C/C12c3ccccc3C(c3ccccc31)C1C(=O)NC(=O)C12)c1ccccn1` (centres undefined), the growth was 9.45% (active) in experiment [1]; 11% in experiment [2]; -23.7% (active) in experiment [3]; -1.62% (active) in experiment [4]; 10.4% in experiment [5]; -65% (active) in experiment [6]. Also, in experiment [7], the growth is 16.5%.
As to `CN(C)c1ccc(/C=C/C(=O)c2ccc(Nc3nc(Nc4ccc(F)cc4)nc(Nc4ccc(Cl)cc4)n3)cc2)cc1`, the growth in experiment [1] was 50.4%; in experiment [2], 75.7%; in experiment [3], 56.2%; in experiment [4], 92.3%; in experiment [5], 56.7%; in experiment [6], 58.7%. In addition, the growth in experiment [7] was 111%.
For the compound `CCCCCCCCCCCCCCCCCCOc1ccccc1CC(=O)NCC[N+]1(C)CCOCC1`, the growth in experiment [1] was 62.3%; in experiment [2], 39.8%; in experiment [3], 76%; in experiment [4] it was 79.2%; in experiment [5], 69%; in experiment [6], 61.8%. Besides, in experiment [7], the growth is 31.1%.
Regarding `CCCCCCNc1nc(NCCCCCC)c2[nH]c(NCCCCCC)nc2n1`, the growth is 33.3% in experiment [1]; 71.6% in experiment [2]; 67.5% in experiment [3]; 16.3% in experiment [4]; 20.9% in experiment [5]; -35% (active) in experiment [6]. Besides, the growth in experiment [7] is 46.6%.
Consider `CN1C(=O)N(C)C2C1NC(=S)N2/N=C/C=C/c1ccccc1[N+](=O)[O-]` (centres undefined), for which the growth is 22.4% in experiment [1]; 68.1% in experiment [2]; -61.7% (active) in experiment [3]; 22.7% in experiment [4]; 18.7% in experiment [5]; 19.5% in experiment [6]. Also, the growth in experiment [7] is 60.5%.
For the compound `CC[C@H](Nc1nc(N)nc(C)c1C#N)c1nc2cccc(NCCCCCC(=O)NO)c2c(=O)n1-c1ccccc1`, the growth in experiment [1] was 1.28% (active); in experiment [2] it was 39.4%; in experiment [3], 64.1%; in experiment [4] it was 68.3%; in experiment [5], 31.5%; in experiment [6], 71.3%. For the same compound, the growth in experiment [7] is 87%; in experiment [8], 80.3%.
Take `O=C(/C=C/c1ccc(Br)cc1)c1ccc(-n2cc(CN3CCN(c4cc5c(cc4F)c(=O)c(C(=O)O)cn5C4CC4)CC3)nn2)cc1`: the growth was 80% in experiment [1]; 81.3% in experiment [2]; 86.6% in experiment [3]; 95.5% in experiment [4]; 64.8% in experiment [5]; 7.82% (active) in experiment [6]. The growth in experiment [7] is 98.5%.
As for `CC1=CCC[C@@H]2C1(C)CC[C@H](C)[C@@]2(C)CC1=CC(=O)C(SC(C)(C)C)=CC1=O` (some centres undefined), the growth is -11.8% (active) in experiment [1]; 80.5% in experiment [2]; 97.2% in experiment [3]; 78.9% in experiment [4]; -61.1% (active) in experiment [5]; 64% in experiment [6]. For the same compound, the growth in experiment [7] was 96.8%.
With `COc1ccc(C2C3=C(COC3=O)N(CCO)c3cc4c(cc32)OCCO4)cc1OC` (centres undefined), the growth was 25.9% in experiment [1]; 53.9% in experiment [2]; -44.1% (active) in experiment [3]; 13.2% in experiment [4]; 15.9% in experiment [5]; 18.2% in experiment [6]. Also, the growth in experiment [7] was 48.7%.
